From PubChem BioAssay
The list is not random: actives were taken first. Their share in the collection is about 5.4%.
Six1-Eya2 inh = inhibitors of human Six1/Eya2 interaction. 360,000 tested, 0.56% active. Q15475+O00167. AlphaScreen GST-Six1/His-Eya2 binding, biochemical; stronger effect = lower value. activity change, % (test concentration not listed); in the data active = activity change below about -65%; inconclusive = mostly about -30% to -63%; note: % is set by controls: 0 for no effect and ±100 for the full control effect
Target sequence (O00167 whole entry, looked up): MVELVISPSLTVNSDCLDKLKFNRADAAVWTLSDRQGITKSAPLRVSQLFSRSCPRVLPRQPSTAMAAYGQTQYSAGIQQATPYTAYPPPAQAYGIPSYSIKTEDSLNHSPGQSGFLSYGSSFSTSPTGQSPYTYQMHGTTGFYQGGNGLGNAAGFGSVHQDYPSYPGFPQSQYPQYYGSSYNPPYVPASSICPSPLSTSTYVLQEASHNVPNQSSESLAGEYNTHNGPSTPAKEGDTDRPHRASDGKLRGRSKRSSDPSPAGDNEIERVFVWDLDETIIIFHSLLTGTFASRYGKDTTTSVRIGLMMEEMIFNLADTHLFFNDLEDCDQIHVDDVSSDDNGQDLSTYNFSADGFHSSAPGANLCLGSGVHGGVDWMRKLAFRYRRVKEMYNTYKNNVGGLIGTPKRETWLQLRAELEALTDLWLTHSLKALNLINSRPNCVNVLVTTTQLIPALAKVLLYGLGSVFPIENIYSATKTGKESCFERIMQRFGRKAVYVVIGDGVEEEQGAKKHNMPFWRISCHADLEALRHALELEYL
Target sequence (Q15475 whole entry, looked up): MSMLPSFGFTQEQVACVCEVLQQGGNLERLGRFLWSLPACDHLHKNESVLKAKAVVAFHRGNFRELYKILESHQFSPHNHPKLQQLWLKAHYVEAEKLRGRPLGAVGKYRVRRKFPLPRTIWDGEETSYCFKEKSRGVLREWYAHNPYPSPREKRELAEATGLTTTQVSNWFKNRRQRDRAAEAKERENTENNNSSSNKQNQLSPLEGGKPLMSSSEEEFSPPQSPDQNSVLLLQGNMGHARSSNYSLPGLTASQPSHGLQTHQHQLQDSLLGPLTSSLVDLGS
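Homogeneous AlphaScreen proximity assay pairing GST-Six1 with His-tagged Eya2 (added as 5X mix: 250 nM and 500 nM) in 50 mM Tris pH 8.0, 300 mM NaCl, 1 mM TCEP. Glutathione donor and nickel acceptor beads; 1 h, 37 °C, dark.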
VP16 counter = inhibits Gal4-VP16 luciferase reporter, ROR gamma counter-screen | Drosophila S2 Gal4-VP16 UAS-luciferase, luminescence, 20 h | Potency, µM (series often up to 53.6 µM), for inactives: at the top dose activity, negative = inhibition, most hits filed as inhibitors | 310,000 tested, 3.5% active | AID 2546;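 note: Gal4-VP16 expression switched on by copper sulfate through the metallothionein promoter; potency is the fitted concentration of half-maximal effect; % is set by controls: 0 for no effect and ±100 for the full control effect; nearly all actives have a fitted effect of over 50% in size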
RORgamma inh = ROR gamma (mouse) transcription inhibition; Potency, µM (titrated, usually from 53.6 µM), for inactives: at the top dose activity change, negative = inhibition, usual class: inhibitors; 310,000 tested, 5.4% active; AID 2551; Drosophila S2 Gal4-RORgamma UAS-luciferase reporter, 20 h; P51450; note: potency is the fitted concentration of half-maximal effect; % is set by controls: 0 for no effect and ±100 for the full control effect; nearly all actives have a fitted effect of over 60% in size
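Stable Schneider cell line, Gal4 DNA-binding domain fused to ROR gamma, UAS-luciferase. Cmpd 1 hr RT → CuSO4 700 uM final → 20 hr RT → luciferase reagent 10 min → luminescence.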
CtBP-E1A blk = inhibitors of CtBP/E1A interaction | AID 651724 | AlphaScreen GST-E1A/His-CtBP binding, 1536-well; stronger effect = lower value | activity change, % (concentration not given with the values) | 340,000 tested, 0.49% active; in the data active = activity change below about -65%; inconclusive = mostly about -30% to -63%; note: % is set by controls: 0 for no effect and ±100 for the full control effect
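AlphaScreen with 125 nM GST-E1A and 125 nM His-CtBP (5X stocks) in Tris pH 8.0, 300 mM NaCl, BSA, Tween 20, TCEP. Compounds preincubated 2 h at 37 deg C, then glutathione donor/nickel acceptor beads added for 1 h at 37 deg C in dark.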
p53 reactivation = restores transcriptional activity of mutant p53; 320,000 tested, 0.063% active; H1299 p53-A138V BP100-luciferase reporter, luminescence, 24 h; Potency, µM (doses to about 92.2 µM), inactives show top-dose activity change, positive = activation, most hits filed as activators; note: potency is the fitted concentration of half-maximal effect; % of control where 0% means no effect; nearly all actives have a fitted effect of over 45% in size
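H1299 (p53-null), stable ts p53-A138V + BP100-Luc; 1000 cells/well, Opti-MEM/10% FBS; cpd 4 pt, 1:5; 24 h, 37 deg C, 5% CO2; detection reagent 10 min RT; luminescence.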
Numbers without * were called inactive; ? = inconclusive; · = not tested or not shown; [ ] = dose if it differs, or a comment. Unless noted, calls come from the whole dose curve; as a rule, active = well fitted curve in the direction sought with a large enough effect; inconclusive = small, poorly fitted or top-dose-only effect, or another doubt; inactive = no such curve, though single readings can be large; an effect the other way counts as inactive or inconclusive.

SMILES | Six1-Eya2 inh | VP16 counter | RORgamma inh | CtBP-E1A blk | p53 reactivation
CCOc1cc([N+](=O)[O-])cc(/C=N/NC(=O)c2c(-c3ccccc3)noc2C)c1O | -91.0* | 0.631µM* | 0.631µM* | -91.9* | -5.2%
Cc1ccc(C(C)C)c(OCC(=O)NN=C(CCl)CCl)c1 | · | 3.4% | 28.4% | · | 4.4%
CCCn1c(SCN2C(=O)c3ccccc3C2=O)nc2cc(Cl)ccc2c1=O | -3.5 | ? | 10µM* | -1.1 | 2.6%
CCCC[C@H](NC(=O)[C@H](CC(C)C)NC(=O)[C@@H](Cc1c[nH]c2ccccc12)NC(=O)[C@H](Cc1ccccc1)NC(=O)[C@@H](Cc1c[nH]c2ccccc12)NC(=O)[C@H](CC(N)=O)NC(=O)[C@@H](Cc1c(Cl)cccc1Cl)NC(=O)[C@@H]1CCCN1C(=O)[C@H](Cc1ccccn1)NC(=O)[C@@H]1CCCN1C(=O)[C@H](N)CCCCNC(=O)c1cccnc1)C(N)=O | · | -8.9% | 0.3% | · | ·
Cc1c(N=C/C=C2/N(C)c3ccccc3C2(C)C)c(=O)n(-c2ccccc2)n1C | -3.9 | -1.3% | ? | -2.4 | 3.5%
Cc1cccc(C)c1NC(=S)NC(=O)c1cccc(Cl)c1 | -1.1 | · | · | 6.5 | ·
O=C(Nc1cccnc1)c1cc(-c2cc(Cl)ccc2O)n[nH]1 | -14.0 | 11.6% | 18.1% | · | 11.3%
O=S(=O)(NCc1ccco1)c1ccc2c(c1)Cc1ccccc1-2 | -1.7 | 8.91µM* | ? | -3.0 | ?
CCCn1c2ccc(C)cc2c2n[nH]c(=S)nc21 | -6.8 | 3.55µM* | 1.78µM* | -3.7 | -0.2%
CCC(NC(=O)C1(C)CC1(Br)Br)c1ccc(C)cc1 (configuration not stated) | 4.1 | -0.9% | -15.5% | 9.9 | 0.0%
CCCC(NC(=S)NCC1CCCO1)C12CC3CC(CC(C3)C1)C2 (configuration not stated) | -14.9 | 3.16µM* | 0.447µM* | · | 1.2%
COc1ccc(/C(C)=N/NC(=S)NCCc2ccccc2)c(O)c1 | ? | 7.08µM* | 5.01µM* | ? | 3.1%
COc1cccc(/C=N/NC(=O)c2c(-c3ccccc3)noc2C)c1OC | -0.4 | · | · | -0.3 | ·
Cc1cccc2nc(CSc3nc4cc([N+](=O)[O-])ccc4s3)cn12 | -8.8 | ? | 20µM* | 2.8 | 3.7%
O=C(O)c1ccc2c(=O)n(-c3ccccc3)c(=S)[nH]c2c1 | 2.7 | -4.5% | 9.2% | 10.8 | 3.6%
COc1ccc(-c2nnc(SCc3csc(N)n3)n2C)cc1 | -3.0 | 9.6% | 38.6% | 6.9 | 1.3%
OCC1CSC(=S)N1Cc1ccccc1 (configuration not stated) | 2.9 | · | · | 9.1 | ·
CC1=NN(c2nc(-c3ccc(C)cc3)cs2)C(=O)C1N=Nc1cccc(O)c1 (configuration not stated) | -16.6 | 4.7% | -27.5% | -16.4 | 1.1%
Cn1nnc(NC(=S)NC(=O)c2cccc3c(Cl)cccc23)n1 | -11.6 | 2.82µM* | 0.891µM* | -21.2 | -5.2%
Cc1nn(Cc2cccc(C(=O)N3N=C(C(F)F)CC3(O)C(F)F)c2)c(C)c1[N+](=O)[O-] (configuration not stated) | -1.3 | -25.1% | ? | 5.2 | -6.3%
COc1ccc(OC)c2[nH]c(C(=O)N/N=C/c3ccccc3O)cc12 | -73.7* | 5.01µM* | 3.98µM* | · | 26.9%
CCCCn1c(=O)n(Cc2cccc(F)c2)c(=O)c2c1ncn2Cc1ccco1 | -5.1 | ? | 3.16µM* | 7.9 | -17.9%
COc1ccc(C(O)C(CN2CCOCC2)c2ccccc2)cc1F (configuration not stated) | 6.5 | · | 0.0%[0.365 µM] | 0.0 | -12.5%
CCNC(=S)Nc1cc(Cl)ccc1Oc1ccccc1 | -1.0 | 10µM* | 4.47µM* | -2.3 | -4.9%
C=CCc1cccc(/C=N/NC(=O)CNc2ccccc2)c1O | -2.8 | ? | 1.58µM* | -2.3 | ·
SMILES | Six1-Eya2 inh | VP16 counter | RORgamma inh | CtBP-E1A blk | p53 reactivation
Cc1cccc(-n2c(SCN3C(=O)c4ccccc4C3=O)nc3ccccc3c2=O)c1 | · | -4.6% | ? | · | -3.1%
CC(C1CC1)N(Cc1ccccc1)C(=S)Nc1ccccc1 (configuration not stated) | 4.7 | ? | 11.2µM* | -4.9 | 7.8%
COc1ccc(N2CCc3c(C)nc4c(OC)cc(OC)cc4c32)cc1 | 2.2 | -13.6% | -30.4% | 2.7 | -3.0%
CCSC1=N/C(=C\c2ccc(C(=O)O)cc2)C(=O)S1 | 8.7 | 11.0% | 19.9% | 6.9 | -7.6%
O=C(CN1CCN(Cc2ccccc2)CC1)N/N=C/c1ccco1 | 3.4 | -5.9% | 38.1% | 3.5 | -1.5%
CCCS/C(N)=N/N=C/c1cc(C)ccc1O | -7.3 | 2µM* | 0.891µM* | -23.1 | ?
C[C@@H]1CN([C@H](C)CO)C(=O)c2cc(Br)cnc2O[C@H]1CN(C)Cc1ccccc1 | -1.1 | · | · | -1.7 | ·
O=C(Nc1ccc(Br)cc1)c1ccc(F)c(S(=O)(=O)NCc2cccs2)c1 | -17.2 | 10µM* | ? | 1.0 | 4.7%
O=C(NNS(=O)(=O)c1ccc(F)cc1)c1cnn(-c2ccccc2)c1C(F)(F)F | 1.1 | 12.6µM* | ? | · | -4.7%
Cc1ccc(-n2nc3cc(C)c(NC(=S)NC(=O)/C=C/c4ccco4)cc3n2)cc1 | 2.9 | 5.01µM* | 2.24µM* | 0.5 | ?
O=C(OCc1ccccc1)N(CCCCN(CCCNCc1ccccc1)C(=O)OCc1ccccc1)CCCNCc1ccccc1 | -10.7 | · | · | -5.1 | ·
NNc1nc(-c2ccccc2)cc(-c2ccc(Br)cc2)n1 | 1.6 | ? | 17.8µM* | -6.3 | ·
Cc1ccc(S(=O)(=O)/C=C\C#N)cc1 | · | 0.562µM* | 0.631µM* | · | ·
CCc1nc2ccccc2n1CCc1ccccc1 | 7.3 | 2.3% | 8.91µM* | -5.3 | -2.2%
Cc1cc(C)n(-c2ccc(C(=O)Nc3cccc(S(=O)(=O)N(C)C)c3)cc2)n1 | ? | 7.08µM* | ? | ? | -3.2%
COc1cccc2cc(C(C)N(CCCN3CCOCC3)C(=O)Nc3ccccc3)oc12 (configuration not stated) | 5.2 | -3.1% | 2.5% | 1.3 | -2.4%
Cc1cccc(OCCSc2nc3ccccc3n2CCC(=O)O)c1 | -2.1 | -10.4% | 32.4% | · | ·
CC(C)(C)NC(=O)C12CC3CC(CC(Cl)(C3)C1)C2 | 0.5 | -13.7% | 3.7% | 0.0 | 6.2%
CCOc1ccc2[nH]c3c(NCCC(C)C)ncnc3c2c1 | -13.1 | 4.47µM* | ? | -14.3 | 1.2%
S=C(NCc1cccs1)Nc1cccc(Cl)c1Cl | 5.8 | 8.91µM* | 10µM* | -10.7 | ?
C=CCn1c(C(O)c2ccccc2)nc2ccccc21 (configuration not stated) | -15.2 | 6.1% | 0.6% | 8.7 | 0.1%
COc1ccc(/C(C)=N/Nc2ncc(Cl)cc2Cl)c(O)c1 | 0.0 | 0.794µM* | 0.112µM* | 0.0 | 13.3%
Cc1c(Cl)cccc1NC(=S)Nc1ccccn1 | 2.2 | ? | 1µM* | 18.9 | -1.4%
